# CHOP inhibitor: inhibitors of CHOP promoter induction, primary screen, cell-based, unfolded protein response, luciferase reporter | 220,000 compounds, 3.8% hits | CHO-K1 CHOP-promoter luciferase, tunicamycin-induced, 15-18 h | AID 2732, 2010 | inhibition, % at 10 µM;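 active means compounds that reduced the stress-induced luciferase reporter signal by more than about 70% of percent inhibition, limit read from the data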
# WT yeast gro inh: growth inhibition of WT strain, primary screen, mitochondrial fusion inhibitor project, WT and mutant strains, chemical genetic; mitochondrial fusion phenotypic screen; inhibition, % at 10 µM; 190,000 compounds, 2.1% hits; AID 1362, 2008; in the data active means inhibition above about 58%; tested in S. cerevisiae
# RAM inhibit: inhibitors of the yeast RAM network, primary screen, dse1pr::URA3 reporter, 5-FOA selection; inhibition, % at 50 µM; S. cerevisiae dse1pr::URA3 reporter, 5-FOA growth OD615, 2 d; analog-sensitive cbk1-as2 kinase mutant strain; 190,000 compounds, 1.8% hits;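 active means inhibition above a set limit, 3 SD over mean compound inhibition, cut at about 8.4% in these data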;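 further: inhibition rescues growth on 5-FOA so higher OD means more RAM inhibition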
# L major viab: Leishmania major promastigote growth inhibition, primary screen. Leishmania major promastigotes, resazurin fluorescence viability. 200,000 compounds, 9% hits. inhibition, % at 10 µM; in the data active means inhibition above about 50%;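 further: promastigotes grown with compound for 44 hours at 28 °C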
# A number is an active result; - = inactive; . = not tested or not shown. Rows were chosen to be rich in hits. Some 13% of all compounds tested hit in one or more screens of this group.
SMILES,CHOP inhibitor,WT yeast gro inh,RAM inhibit,L major viab
CCCC(=O)Nc1sc2c(c1C(=O)OCC)CC(C)(C)OC2,-,-,-,-
O=c1c2c3nc4ccccc4nc3n(Cc3ccccc3)c2ncn1Cc1ccco1,74,-,-,-
O=C(N/N=C/c1cccc(Oc2ccccc2)c1)c1cccc(Br)c1,-,-,-,95.0
Cc1nn(-c2ccccc2)c(/N=C/c2ccccc2O)c1-c1ccccc1,-,-,-,-
CCOC(=O)C1(CCCc2ccccc2)CCN(C2CCN(C(C)=O)CC2)CC1,-,-,-,78
Cc1cc(NC(=O)CN2CCN(c3cccc(Cl)c3)CC2)no1,-,-,-,-
COc1ccc(-n2nc([N+](=O)[O-])c(=NCCc3ccccc3)n2O)cc1,-,-,-,96
CC(C)c1ccccc1-n1c(SCC(=O)c2ccc3c(c2)NC(=O)CO3)nc2ccccc2c1=O,-,-,-,67
CCN(CC)C1=NS(=O)(=O)c2cc([N+](=O)[O-])ccc21,-,-,-,100
COc1ccc(Cc2nc(-c3ccc(-n4cccc4)cc3)no2)cc1,-,-,-,-
COc1ccc(F)cc1C(=O)C1CCCN(Cc2cnc(N3CCCC3)s2)C1 (stereo not given),-,-,-,-
CC(=O)c1cccc(NC(=O)c2cc(-c3ccc(C)cc3)on2)c1,-,-,-,62
CC(C)(C)c1ccc(Oc2ncccc2NC(=O)c2cccs2)cc1,-,.,.,.
COc1ccc2c(c1)CCc1c-2n[nH]c1C(=O)O,-,72,-,-
CCOC(=O)C(=NCC1CCCO1)NNc1ccccc1Cl (stereo not given),-,.,.,.
CN1CCN(C(=O)CNc2ccc(C(F)(F)F)cc2[N+](=O)[O-])CC1,-,-,-,-
CC1=C(C(=O)OC2CCCCC2)C(c2cccnc2)n2nnnc2N1 (stereo not given),-,-,-,-
CCn1cc(C(=O)OCC(=O)NCc2ccccc2Cl)c(=O)c2ccc(C)nc21,-,-,-,-
COc1cc(CNCc2ccccn2)ccc1OCc1ccc(Cl)c(Cl)c1,-,72.2,-,100.0
O=C(COc1cccc(Br)c1)N/N=C1\CCCc2ccccc21,74.5,-,-,-
Cc1cc(C(=O)Nc2ccccc2)c(C)o1,-,-,-,-
O=C1c2ccccc2C(=O)N1CCc1nc2ccccc2c(=O)n1CCCn1ccnc1,-,-,-,-
Nc1cc(=O)[nH]c(SCC(=O)N2N=C(c3ccc4ccccc4c3)CC2c2ccccc2)n1 (stereo not given),86.3,.,.,.
CCCCN(CC)CCNC(=O)CN1C(=O)COc2ccc(S(=O)(=O)N3CCCC3)cc21,-,-,-,-
CCOC(=O)c1ccccc1Nc1cc(C)nc2nc(C)nn12,-,-,-,-
SMILES,CHOP inhibitor,WT yeast gro inh,RAM inhibit,L major viab
CC1=NOC(=O)/C1=C\c1ccc(-c2ccc(Cl)cc2Cl)o1,112,85,-,93
Oc1ccc(N=C/C=C/c2cccc(Br)c2)cc1-c1nc2ccccc2s1,-,-,-,-
Cc1cc(C(=O)COC(=O)c2ccc[nH]c2=O)c(C)n1C1CC1,-,-,-,-
CC1CCCCC1NC(=O)/C(C#N)=C/c1ccc2c(c1)OCCO2 (stereo not given),-,-,-,59.3
CCC(C)n1c(C)nc2c(c1=O)c1nc3ccccc3nc1n2CCC1=CCCCC1 (stereo not given),-,-,-,57
N=c1n(CCN2CCCC2)c2ccccc2n1CC(O)c1ccco1 (stereo not given),-,-,-,-
O=C(Nc1nnc(-c2ccccc2)o1)c1nc2ccccc2s1,-,-,.,.
CCOC(=O)C1=C(CSc2nc(-c3ccccc3)ccc2C#N)OC(N)=C(C#N)C1c1ccccc1 (stereo not given),-,-,8.6,-
Cc1ccc(Cl)cc1N1CCN(C(=O)c2cc3c(=O)[nH]c4ccccc4c3n2C)CC1,94,-,-,-
COc1ccc(C(C(=O)NC2CCCCC2)N(C(=O)c2sc(C)nc2C)c2ccc(C(C)=O)cc2)cc1 (stereo not given),-,-,-,-
CC(=O)c1cc2c(cc1NC(=O)CN1CCCCCCC1)OCO2,85.1,-,-,-
CCCc1nc(SCC(=O)N2CCC(Cc3ccccc3)CC2)c2c(=O)n(C)c(=O)n(C)c2n1,-,81,-,-
CN1CCN(S(=O)(=O)c2cccc([N+](=O)[O-])c2)CC1,.,.,.,-
CC(N)=O,-,.,.,.
Cc1nc2ccc(-c3nc4cc(N)ccc4o3)cc2[nH]1,-,-,-,53

# Bioassay records (PubChem)
